Source: PubChem (National Center for Advancing Translational Sciences (NCATS))
The list is not random: actives were taken first. Their share in the collection is about 12%.
G9a inh: G9a (human) methyltransferase inhibition; Q96KQ7; G9a H3K9 monomethylation, AlphaScreen, 2 h; Potency, µM (highest dose often 102 µM), inactives show at the top dose activity, negative = inhibition, usual class: inhibitors; hit rate 8.8% among 350,000; also: % is scaled to controls: 0 for no effect and ±100 for the full control effect; nearly all actives have a fitted effect of over 75% in size
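Signal arises when biotinylated H3K9 peptide, once monomethylated, bridges streptavidin donor and antibody-captured acceptor beads. Enzyme at 20 nM was preincubated 15 min with test compounds; peptide 500 nM and SAM 20 uM then reacted for 2 h.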
JMJD2A Tudor: JMJD2A Tudor domain (human) inhibition | O75164 | AlphaScreen JMJD2A-Tudor / H3K4me3 peptide binding | Potency, µM (titrated, usually from 114 µM), inactives show top-dose activity change, negative = inhibition, most hits filed as inhibitors | hit rate 4.4% among 390,000 | AID 504339; also: % is scaled to controls: 0 for no effect and ±100 for the full control effect; nearly all actives have a fitted effect of over 50% in size
BAZ2B block: inhibitors of human BAZ2B bromodomain. AID 504333. hit rate 4.4% among 360,000. Potency, µM (series often up to 114 µM), inactives show at the highest dose activity change, negative = inhibition, usual class: inhibitors. Q9UIF8. AlphaScreen BAZ2B-H3K14Ac peptide displacement; also: % is scaled to controls: 0 for no effect and ±100 for the full control effect; nearly all actives have a fitted effect of over 60% in size
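BAZ2B (50 nM) with biotin-H3(5-23)K14Ac peptide (50 nM) in PBS pH 7.4, 0.01% Tween-20, preformed 30 min, then compound 30 min at room temperature; top concentration 110uM. AlphaScreen streptavidin donor/nickel chelate acceptor beads (10 ug/mL final), 20 min dark, signal read.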
HP1b chromo inh: HP1-beta chromodomain-methylated histone interaction inhibition; P83916; Potency, µM (top dose mostly 114 µM), inactives show at the highest dose activity change, negative = inhibition, most hits filed as inhibitors; hit rate 0.56% among 390,000; AlphaScreen HP1-beta / biotin-H3K9me3 peptide binding; also: nearly all actives have a fitted effect of over 70% in size
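HP1-beta protein (50 nM final) preincubated 30 min at room temperature with biotinylated H3(1-18)K9me3 peptide (50 nM) in PBS pH 7.4, 0.01% Tween-20, then compound added for 30 min. AlphaScreen streptavidin donor/nickel chelate acceptor beads (10 ug/mL final), 30 min dark, luminescence read.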
Sfp PPTase inh: blocks B. subtilis Sfp PPTase activity. hit rate 3.5% among 310,000. Potency, µM, without a hit: largest response in the series, negative = inhibition, actives largely listed as inhibitors. Q9F4F7. Biochemical Sfp PPTase activity, qHTS;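 also: the enzyme is Sfp with the accession as filed and its product quenches rhodamine fluorescence; 0% = enzyme reaction without inhibitor and -100% = no enzyme wells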
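Buffer: 50 mM Hepes-Na pH 7.6, 10 mM MgCl2, 0.01% Nonidet P-40, 0.01% BSA. Enzyme 15 nM, pre-exposed to compound 15 min; substrates then added and fluorescence change tracked over 30 min.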
* = called active by the depositor; [ ] = another dose, or the depositor's remark. Calls follow the shape of the dose curve; as a rule, active = well fitted curve in the direction sought with a large enough effect; inconclusive = small, poorly fitted or top-dose-only effect, or another doubt; inactive = no such curve, though single readings can be large; an effect the other way counts as inactive or inconclusive. Potency is read from the fitted curve at half-maximal effect.

How did CCN1C(=NCc2cc(OC)c(OC)c(OC)c2)N[C@@H](c2ccccc2)[C@H](C(=O)OC)[C@H]1C do in these assays?
G9a inh: inconclusive; BAZ2B block: -2.7%; Sfp PPTase inh: -0.3%

Results for COc1ccc2ccccc2c1CN1CCSCC1 ?
JMJD2A Tudor: 44.7µM*; BAZ2B block: 56.2µM*; HP1b chromo inh: inconclusive; Sfp PPTase inh: inconclusive

How did CCN1CCC2(CC1)N=C(c1ccc(F)cc1)C(=S)N2 do in these assays?
G9a inh: 11.2µM*; JMJD2A Tudor: -11.7%; BAZ2B block: -4.0%; HP1b chromo inh: 43.2%; Sfp PPTase inh: 22.4µM*

How did N[C@H](Cc1ccccc1)C(=O)O do in these assays?
G9a inh: 33.5%[59 µM]; Sfp PPTase inh: -14.9%

Results for COc1ccc(S(=O)(=O)N2CCc3ccccc32)cc1C(=O)NCc1ccco1 ?
G9a inh: inconclusive; JMJD2A Tudor: -5.5%; BAZ2B block: -27.9%; HP1b chromo inh: 11.2%

What do the screens show for `O=C(NNC(=O)c1ccc([N+](=O)[O-])cc1)c1ccc(F)cc1`?
JMJD2A Tudor: -7.0%; HP1b chromo inh: 31.8%

How did Cc1cc(C(=O)OC(C)C(=O)Nc2nc(-c3ccccc3)cs2)c(C)o1 (centres undefined) do in these assays?
G9a inh: -4.1%[12.7 µM]; JMJD2A Tudor: -26.2%; BAZ2B block: -28.1%; HP1b chromo inh: 1.6%; Sfp PPTase inh: 2.5%

What do the screens show for `O=C(NCc1ccncc1)C12CC3CC(CC(C3)C1)C2`?
G9a inh: 6.4%[59 µM]; JMJD2A Tudor: -15.4%; BAZ2B block: 2.1%; HP1b chromo inh: 15.2%; Sfp PPTase inh: -3.2%

How did Cc1nc2[nH]c(=S)[nH]c2c(=O)[nH]1 do in these assays?
JMJD2A Tudor: 20µM*; HP1b chromo inh: -8.8%

How did CC1(C)Cc2c(cnn2-c2ccc(F)cc2)C(NC(=O)CCCN2CCCCC2=O)C1 (centres undefined) do in these assays?
G9a inh: 25.0%; JMJD2A Tudor: -12.5%; BAZ2B block: -1.8%; HP1b chromo inh: 4.9%; Sfp PPTase inh: 8.4%

Results for Nc1nnc(/C=C/c2ccccc2Cl)s1 ?
G9a inh: 50.1µM*; JMJD2A Tudor: 1.7%; BAZ2B block: 1.6%; HP1b chromo inh: 6.4%; Sfp PPTase inh: -23.8%

Results for Cc1ccc(C)c(NC(=O)c2ccccc2O)c1 ?
G9a inh: 16.8%[59 µM]; JMJD2A Tudor: inconclusive; BAZ2B block: 3.8%; HP1b chromo inh: -11.8%; Sfp PPTase inh: 3.5%

Results for Cn1ccc(C(=O)Nc2sc3c(c2C#N)CCC3)n1 ?
G9a inh: 35.5µM*; JMJD2A Tudor: 1.1%; BAZ2B block: inconclusive; HP1b chromo inh: 11.8%; Sfp PPTase inh: -18.5%

What do the screens show for `Cc1ccc(SCC(=O)O/N=C(\N)c2ccncc2)cc1`?
G9a inh: -10.6%; JMJD2A Tudor: -6.4%; BAZ2B block: -6.2%; HP1b chromo inh: 38.0%; Sfp PPTase inh: 0.6%

Results for Cc1nc2nc(SCC(=O)NCCCN3CCCC3)nn2c(C)c1Cc1ccccc1Cl ?
G9a inh: 79.4µM*; JMJD2A Tudor: -34.5%; BAZ2B block: -13.4%; HP1b chromo inh: -11.2%; Sfp PPTase inh: 3.1%

What do the screens show for `O=C(NNS(=O)(=O)c1ccc2ccccc2c1)c1cc(-c2ccccn2)nc2ccccc12`?
G9a inh: 79.4µM*; JMJD2A Tudor: -32.6%; BAZ2B block: 9.1%; HP1b chromo inh: -9.7%; Sfp PPTase inh: -13.0%

What do the screens show for `COc1cc(/C=C2\SC(=O)N(c3ccccc3Cl)C2=O)cc([N+](=O)[O-])c1O`?
G9a inh: 11.2µM*; JMJD2A Tudor: 35.5µM*; BAZ2B block: 25.1µM*; HP1b chromo inh: inconclusive; Sfp PPTase inh: -22.1%

What do the screens show for `CNc1cccnc1C=NNC(N)=S`?
JMJD2A Tudor: 79.4µM*; HP1b chromo inh: 27.8%

What do the screens show for `O=C(Nc1ccc(F)cc1F)NC1CCCc2ccccc21` (centres undefined)?
JMJD2A Tudor: 6.1%; BAZ2B block: -2.4%; HP1b chromo inh: 47.4%; Sfp PPTase inh: 8.6%

Results for C/C(CC(=O)Nc1ccc(Cl)c(C(F)(F)F)c1)=N\NC(N)=S ?
G9a inh: inconclusive; JMJD2A Tudor: -7.0%; BAZ2B block: -22.9%; HP1b chromo inh: 12.8%; Sfp PPTase inh: 4.4%

Results for COc1ccc(OC)c(N(CC(=O)Nc2cccnc2)S(=O)(=O)c2ccccc2)c1 ?
G9a inh: 13.0%; JMJD2A Tudor: -10.8%; BAZ2B block: 2.8%; HP1b chromo inh: 28.0%; Sfp PPTase inh: 11.9%

Results for Cc1oc(C)c2c(=O)ccc3c(c12)OC(N)=C(C#N)C3c1ccc(F)cc1 (centres undefined) ?
G9a inh: inconclusive; JMJD2A Tudor: -11.0%[11.4 µM]; BAZ2B block: 56.2µM*; HP1b chromo inh: inconclusive; Sfp PPTase inh: inconclusive

Results for CCOC(=O)c1ccc(NC(=O)Nc2cccc(OCc3cc(=O)n4ccc(C)cc4n3)c2)cc1 ?
G9a inh: -5.1%[59 µM]; JMJD2A Tudor: -18.2%; BAZ2B block: 12.6%; HP1b chromo inh: 17.4%[57 µM]

What do the screens show for `CC[C@H](C)NC(=O)CCCCCn1c(=S)[nH]c2c([nH]c3ccc(OC)cc32)c1=O`?
G9a inh: 31.0%; JMJD2A Tudor: -10.3%; BAZ2B block: -15.7%; HP1b chromo inh: 45.4%; Sfp PPTase inh: 18.1%

What do the screens show for `COc1cc(/C=C2/C(=O)N(c3ccc(Br)cc3)N=C2C)cc([N+](=O)[O-])c1O`?
G9a inh: 79.4µM*; BAZ2B block: -33.4%; Sfp PPTase inh: -11.2%

What do the screens show for `CCOc1cc(-c2sc(Nc3cc(C)ccc3OC)n[n+]2-c2ccccc2)ccc1OC`?
G9a inh: -41.9%[12.7 µM]; JMJD2A Tudor: 56.2µM*; BAZ2B block: 56.2µM*; HP1b chromo inh: -11.5%

How did S=c1[nH]nc(CN2CCCC2)n1Cc1ccccc1 do in these assays?
G9a inh: 50.1µM*; JMJD2A Tudor: 3.55µM*; BAZ2B block: -4.0%; HP1b chromo inh: 11.3%; Sfp PPTase inh: 16.2%

How did CCN1C/C(=C/c2ccc(N3CCOCC3)cc2)C(=O)/C(=C/c2ccc(N3CCOCC3)cc2)C1 do in these assays?
G9a inh: 39.8µM*; JMJD2A Tudor: -29.7%; BAZ2B block: inconclusive; HP1b chromo inh: -8.2%; Sfp PPTase inh: inconclusive

Results for CCOc1ccc2nc(N3CCCC(C(=O)Nc4ccc(Br)c(C)c4)C3)sc2c1 (centres undefined) ?
G9a inh: -4.4%[59 µM]; JMJD2A Tudor: -10.9%; BAZ2B block: 0.2%; HP1b chromo inh: 4.6%

Results for CCCC1O[C@@H]2CC3C4CCC5=CC(=O)C=C[C@]5(C)C4C(OC(C)=O)C[C@]3(C)[C@]2(C(=O)COC(C)=O)O1 (some centres undefined) ?
G9a inh: 7.7%[59 µM]; JMJD2A Tudor: 17.8µM*; BAZ2B block: -6.5%; HP1b chromo inh: -17.2%; Sfp PPTase inh: -3.3%

What do the screens show for `CCOc1ccc(NC(=O)c2ccc(NC(=O)Cc3n[nH]c(=O)c4ccccc34)cc2)cc1`?
G9a inh: 56.2µM*; JMJD2A Tudor: 1.4%; BAZ2B block: -13.6%; HP1b chromo inh: 20.3%; Sfp PPTase inh: -2.5%

How did CCCCCCC1(C)NC(=S)N(c2ccccc2)N1 (centres undefined) do in these assays?
G9a inh: 14.1µM*; JMJD2A Tudor: inconclusive; HP1b chromo inh: inconclusive; Sfp PPTase inh: inconclusive
